# Insulin prom up: MIN6 insulin promoter up-regulation; MIN6 insulin promoter-GFP reporter, high-content imaging; active compounds read high; z-score at 5 µM; 0.3% of 190,000 active; AID 1625;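 active means z-score above 3 at 5 µM with at least 500 cells counted in the well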
# WT yeast gro inh: growth inhibition of WT yeast, mitochondrial fusion screen; inhibition, % at 10 µM; 2.1% of 190,000 active; mitochondrial fusion phenotypic screen, WT strain; AID 1362; in the data active means inhibition above about 58%; tested in S. cerevisiae
# INS promoter inh: TRM-6 insulin promoter activity inhibition; TRM-6 cells (human fetal islet line), insulin promoter-eGFP reporter, imaging; reporter expression induced with tamoxifen; inhibition, % at 2 µM; 0.9% of 130,000 active;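 active means inhibition above the mean plus 3 SD, with well images judged a real hit on visual review, cut at about 60% in these data, passing the limit was not always enough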
# Lmaj promast: Leishmania major promastigote growth inhibition | inhibition, % at 10 µM | AID 1063 | 9% of 200,000 active | Leishmania major promastigotes, resazurin fluorescence viability; in the data active means inhibition above about 50%;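 further: promastigotes grown with compound for 44 hours at 28 °C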
# Cl transport mod: modulators of human KCC2 chloride dependent transport. 2.2% of 190,000 active. KCC2 cells, thallium flux FluoZin-2 fluorescence. AID 1456. Q9H2X9. B-score of Tl+ flux slope (higher = more flux/activation; lower = inhibition) at 10 µM;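 active means thallium flux slope and its plate-corrected score both differing from the plate sample mean at a set confidence after two filtering rounds, in either direction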;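 further: slope of fluorescence scaled to starting intensity during 10 to 20 s after thallium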
# ROMK mod: modulates human ROMK potassium channel activity | Tet-inducible ROMK, thallium flux fluorescence; actives lie on both sides | B-score at 10 µM | 2% of 130,000 active | AID 1918;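 active means signal ratio slope over the read window, or its plate-corrected B-score, at least 3 SD from the plate mean, either direction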;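 further: B-score of the F/F0 ratio slope over 7 to 12 s after thallium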
# Target sequence (P48048 whole entry, looked up): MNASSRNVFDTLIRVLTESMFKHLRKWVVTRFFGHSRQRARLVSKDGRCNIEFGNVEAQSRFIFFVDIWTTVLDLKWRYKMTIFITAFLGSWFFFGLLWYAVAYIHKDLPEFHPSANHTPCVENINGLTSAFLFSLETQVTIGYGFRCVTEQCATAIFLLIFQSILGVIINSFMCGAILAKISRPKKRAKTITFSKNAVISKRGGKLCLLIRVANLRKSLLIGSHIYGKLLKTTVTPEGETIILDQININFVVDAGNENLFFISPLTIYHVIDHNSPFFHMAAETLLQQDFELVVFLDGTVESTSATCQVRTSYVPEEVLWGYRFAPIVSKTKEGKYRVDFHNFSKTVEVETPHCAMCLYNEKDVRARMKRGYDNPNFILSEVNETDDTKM
# Numbers without * were called inactive; . = no result given. An excerpt weighted towards active compounds, which were near 12% of everything screened.
SMILES,Insulin prom up,WT yeast gro inh,INS promoter inh,Lmaj promast,Cl transport mod,ROMK mod
S=c1[nH]nc(COc2ccccc2)n1C1CCCCC1,0.18,41,-26,3,12*,0.26
O=C(COC(=O)CNC(=O)c1ccc(Cl)cc1)Nc1ccc2c(c1)OCCO2,1.2,5,37,57*,-1.4,0.21
CC(=O)c1ccc(OCc2ccccc2)c(C)c1O,-0.21,-8,43,-7,-0.05,-0.028
CC1CN(C(=O)CCn2c(=O)oc3ccccc32)CC(C)O1 (centres undefined),8*,-9,.,12,.,0.19
Cc1cc(NS(=O)(=O)c2ccc(NC(=S)NC(=O)c3cccnc3)cc2)no1,-0.05,-15,.,-6,2.4,1
N#Cc1ccc(CSc2nnc(COc3ccccc3)n2-c2ccccc2)cc1,.,-12,.,12,.,-1.9
Cc1cc(C)cc(NC(=O)CC23CC4CC(C2)CC(n2nnc(C)n2)(C4)C3)c1,0.17,-2,-7,46,-0.55,0.031
N#Cc1ccccc1NC(=O)CNc1ccccc1N1CCCCC1,.,36,-30,71*,0.63,-0.86
Cc1cc(C)nc(NS(=O)(=O)c2ccc(NC(=O)CCC3COc4ccccc4O3)cc2)n1 (centres undefined),-0.22,-13,69,-4,0.56,0.56
CCN(CC)c1ccc(CNC23CN4CN(CN(C4)C2)C3)cc1,0.92,10,-18,-3,.,.
C#CC(=O)N(c1cccc(OC)c1)C(C(=O)NC1CCCC1)c1cccs1 (centres undefined),-0.47,0,.,100*,-0.23,.
Cc1cc(C(=O)COC(=O)CN(C)S(=O)(=O)c2ccc(Cl)cc2)c(C)n1CC1CCCO1 (centres undefined),-0.59,18,-29,3,.,0.078
CC/C(O)=C1\C(=O)CC(c2ccccc2)CC1=NCCC(=O)O (centres undefined),0.57,-6,.,-6,-0.29,.
COc1ccc(NC(=O)CCN2CCN(S(=O)(=O)c3ccc(Cl)cc3)CC2)cc1,-0.6,-3,-3,93*,0.028,-0.16
O=c1c2cn[nH]c2nc(SCc2cc(=O)n3cc(Br)ccc3n2)n1-c1ccc(Br)cc1,-0.97,3,.,42,-1.6,-0.25
Nc1nonc1OCCN1CCN(c2ccc([N+](=O)[O-])c3cccnc23)CC1,-0.33,.,.,.,-0.21,.
CCn1c(N)c(C(=O)NCc2cccnc2)sc1=S,.,-1,50,-1,.,1
O=C(NC1CCCCCC1)C1c2ccccc2C(=O)N1C1CC1 (centres undefined),0.16,-5,.,-6,-0.71,-0.24
OC(COc1ccc(CNCCc2ccc(C(F)(F)F)cc2)cc1)CN1CCCCC1 (centres undefined),.,19,.,100*,0.66,-1.8
Cc1ccc(OCC(O)CN2CCN(Cc3ccc4c(c3)OCO4)CC2)cc1C (centres undefined),-0.04,22,8,91*,-0.0069,-1.6
O=C(NNc1c2ccccc2nc2ccccc12)c1ccc(O)cc1O,-0.26,1,.,99*,0.15,-1.8
O=C(Cn1nc(Cc2cccnc2)c2ccccc2c1=O)N1CCN(C(=O)c2ccco2)CC1,0.01,6,.,73*,.,.
O=C(NC(=S)NCCO)c1cn(-c2ccccc2)nc1-c1ccccc1,.,4,.,25,0.95,-1.4
CCn1cc(CNC(=O)c2cc(-c3ccccc3OC)nc3ccccc23)c(C)n1,0.08,-8,.,-3,0.38,-0.18
O=C(Nc1ccc(-c2noc(CCc3ccccc3)n2)cc1)c1cccnc1,-0.5,6,.,50*,-2.3,0.22
SMILES,Insulin prom up,WT yeast gro inh,INS promoter inh,Lmaj promast,Cl transport mod,ROMK mod
O=C(Nc1nccs1)c1ccc(Cl)cc1[N+](=O)[O-],-0.13,-17,33,-5,0.031,0.078
O=C(Nc1ccc2nc(-c3cccs3)c(-c3cccs3)nc2c1)NC1CC1,0.1,25,17,64*,.,-0.43
O=C(N/N=C1\C/C(=N\NC(=O)c2ccncc2)c2ccccc21)c1ccncc1,-0.63,25,.,73*,1,0.014
Cc1cc(C(=O)COC(=O)Cn2cnc3c2c(=O)n(C)c(=O)n3C)c(C)n1C,0.46,21,29,8,1.2,.
O=C(Nc1nc(-c2cccs2)cs1)c1ccc(Cl)cc1,-1.1,67*,63,8,.,.
C=CCc1cc(Cl)ccc1OCCNCCN1CCOCC1,.,20,.,95*,0.05,.
O=C(CCC1CCCC1)N1CCC(N2CCCCCC2)CC1,1,15,21,91*,-0.28,-1.3
Cc1cc(C)cc(OCC(=O)N2Cc3ccccc3CC2C(=O)O)c1 (centres undefined),0.42,-4,.,2,0.13,1
CC(=O)Nc1cc(C(=O)N2CCc3ccccc3C2)ccc1Sc1ccc(C)cc1,0.07,41,-3,-1,-2.9,-2
COc1ccc(C(=O)Nc2ccccc2C(=O)NC(Cc2ccc(O)cc2)C(=O)NNC(=O)c2ccccc2)cc1 (centres undefined),0.21,15,10,62*,-0.085,0.0098
Cc1ccc(C)c(NC(=O)CSc2ccc(-c3ccco3)nn2)c1,-0.55,-11,.,55*,1.1,.
COc1ccccc1N(C)S(=O)(=O)c1ccc(C(=O)Nc2nc(C)cs2)cc1,0.43,8,-24,99*,-1.2,-0.75
O=CN1CCN(C(=O)COc2ccc(Cl)cc2Br)CC1,-0.11,3,-61,-6,0.94,0
CCOc1cc(CNCCCN2CCOCC2)cc(Br)c1OCC(=O)Nc1cccc(C(F)(F)F)c1,-1.6,-4,.,101*,.,.
COc1ccc(-c2csc(-c3cccnc3)n2)cc1C,-0.3,36,.,80*,-0.41,-0.22
COc1ccc(S(=O)(=O)N2CCCN(CCC(=O)Nc3cccc(C(F)(F)F)c3)CC2)cc1,.,-1,-61,100*,-3,-2.5
CCN(CC)C(=O)Nc1ccc(C(=O)OC)cc1,.,-1,83*,-4,.,-0.56
CCCc1nc2ccccc2c(C(=O)OCC(=O)N2CCc3ccccc32)c1CC,0.56,40,.,99*,-0.17,.
COc1ccc(C)cc1S(=O)(=O)N(C)CC(=O)Nc1ccc2c(c1)OCO2,0.02,-15,-28,5,0.011,.
CC1CCc2c(sc3nc(CN4CCOCC4)nc(N4CCc5ccccc5C4)c23)C1 (centres undefined),-0.79,23,-12,13,0.35,0.19
O=C(NC(=S)Nc1ccc2c(c1)OCCO2)c1ccccc1,0.26,6,.,-6,.,1.3
CON(C)c1nc(OCC#N)nc(N(C)C)n1,0.16,4,32,-6,0.58,0.27
COc1ccc(-c2ncn(CCC#N)c2[N+](=O)[O-])cc1,0.06,0,64,17,0.46,1
CCCCN(CCCC)C(=S)NC(=O)C(C)(C)C,.,9,31,-6,38*,.
CC(=O)c1ccc(N(C(=O)Cc2c[nH]c3ccccc23)C(C(=O)NC2CCCCC2)c2cccs2)cc1 (centres undefined),0.26,-1,-54,6,.,.
CN1/C(=C\C(=O)Nc2cccc(Cl)c2)C(C)(C)c2ccccc21,-0.04,78*,.,16,-0.85,.
O=C(CSc1nnc(-c2ccncc2)o1)NCc1ccccc1,0.5,-9,-19,50*,-0.52,1.7
O=C(/C=C/c1ccco1)NC(=S)Nc1nc(-c2ccc3ccccc3c2)cs1,-0.32,11,.,-4,1.3,.
